Screens: PubChem BioAssay, Johns Hopkins Ion Channel Center
An excerpt weighted towards active compounds, which were near 1.6% of everything screened.
KCNQ2 enhance = potentiators of rat KCNQ2 potassium channel | O88943 | CHO-K1 KCNQ2, FluxOR thallium flux fluorescence; stronger effect = higher value | B-score at 10 µM | 0.54% of 310,000 active;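 active = fluorescence ratio B-score at least 3 SD of library B-scores, with initial fluorescence B-score within 3 of them, cut at about 5.3 in these data; same plate scores as AID 2156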;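 also: B-score of peak minus minimum over baseline fluorescence ratio after K+ and Tl+ stimulus; positive B-score means potentiation of KCNQ2 with more thallium influx and brighter signal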
Target sequence (O88943 whole entry, looked up): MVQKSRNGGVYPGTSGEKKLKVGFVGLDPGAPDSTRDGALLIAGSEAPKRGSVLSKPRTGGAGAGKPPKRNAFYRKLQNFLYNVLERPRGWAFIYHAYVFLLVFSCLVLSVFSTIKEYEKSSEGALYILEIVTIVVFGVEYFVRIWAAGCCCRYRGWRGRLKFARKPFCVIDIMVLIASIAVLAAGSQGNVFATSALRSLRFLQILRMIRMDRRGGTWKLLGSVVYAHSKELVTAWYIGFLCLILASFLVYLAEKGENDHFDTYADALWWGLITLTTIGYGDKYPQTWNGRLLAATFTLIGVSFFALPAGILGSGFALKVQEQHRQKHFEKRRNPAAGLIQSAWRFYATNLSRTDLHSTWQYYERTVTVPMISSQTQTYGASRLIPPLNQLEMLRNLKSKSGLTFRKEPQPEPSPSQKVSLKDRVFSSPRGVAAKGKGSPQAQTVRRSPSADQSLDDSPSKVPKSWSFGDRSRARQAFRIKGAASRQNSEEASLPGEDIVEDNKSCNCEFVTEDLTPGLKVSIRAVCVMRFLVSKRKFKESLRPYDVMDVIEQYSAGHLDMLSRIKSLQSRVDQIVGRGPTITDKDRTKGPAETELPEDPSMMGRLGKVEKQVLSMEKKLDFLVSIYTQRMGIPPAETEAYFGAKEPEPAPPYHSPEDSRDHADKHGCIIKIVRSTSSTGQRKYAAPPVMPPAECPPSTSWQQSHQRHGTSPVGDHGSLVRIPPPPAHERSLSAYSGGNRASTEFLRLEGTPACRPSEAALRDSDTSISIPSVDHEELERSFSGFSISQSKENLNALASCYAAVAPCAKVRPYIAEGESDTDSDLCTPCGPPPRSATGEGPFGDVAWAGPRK
KCNQ2 block = blocks the rat KCNQ2 potassium channel. O88943. CHO-K1 KCNQ2, FluxOR thallium flux, 20 min; stronger effect = lower value. B-score at 10 µM. 1.1% of 310,000 active;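 active = fluorescence ratio B-score at most minus 3 library SDs, with starting brightness B-score within 2 library SDs, cut at about -5.5 in these data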
KCNQ2 block conf = confirmation of rat KCNQ2 potassium channel inhibitors. AID 493025. KCNQ2-expressing cells, thallium flux, inhibition; stronger effect = lower value. 57% of 1,000 active. shares compounds with KCNQ2 block. activity change, negative = inhibition, % at 10 µM;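 also: 0% = vehicle wells and values are ratio percent relative to vehicle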
KCNQ1 spec = human KCNQ1 activity in KCNQ2 inhibitor specificity screen; shares compounds with KCNQ2 block; KCNQ1-expressing cells, FluxOR thallium flux fluorescence; stronger effect = lower value; activity change, negative = inhibition, % at 10 µM; 15% of 1,000 active; AID 493026;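 active = activity change at least 3 SD of negative controls below their mean in both duplicate wells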;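 also: CHO cells stably transfected with KCNQ1 and depolarized by potassium stimulus; peak minus minimum fluorescence over baseline after thallium addition; 0% = vehicle negative control and -100% = blank without thallium stimulus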
CHO parental ctr = counter-screen for KCNQ2 inhibitors: effect in parental CHO cells; activity change, % at 10 µM; thallium flux counter-screen; stronger effect = lower value; shares compounds with KCNQ2 block; 14% of 1,000 active; AID 493029;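 also: 0% = vehicle negative controls with stimulus buffer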
KCNQ2 inh confirm = blocks rat KCNQ2 current in automated patch clamp | shares compounds with KCNQ2 block | KCNQ2-expressing cells | calls only at 10 µM | 49% of 550 active
* hit, by the source's call; i = inactive; nt = not tested or not shown; + = active, no number. Unless noted, no rule for the calls is given here.

SMILES | KCNQ2 enhance | KCNQ2 block | KCNQ2 block conf | KCNQ1 spec | CHO parental ctr | others
Nc1c(C(=O)c2ccc(Br)cc2)oc2ccccc12 | 1.48 | i | nt | nt | nt
Cc1cccc(NC(=O)c2ccccc2OCC(=O)c2ccccc2)c1 | -8.23 | -8.23* | i | i | i
Brc1ccc(/C=N/Nc2ccc3ccccc3n2)cc1 | 1.59 | i | nt | nt | nt
Cc1cc(C)cc(NC(=O)C(OC(=O)Cn2cnc3c2c(=O)n(C)c(=O)n3C)c2ccccc2)c1 (stereo not drawn) | -8.97 | -8.97* | -24.0%* | i | i | KCNQ2 inh confirm=i
Cc1cc2oc(=O)cc(CN(C)Cc3cccc(F)c3)c2cc1C | 2.02 | i | nt | nt | nt
Cc1cc(C)cc(OCC(=O)Nc2ccc3c4c(cccc24)CC3)c1 | 0.25 | i | nt | nt | nt
CNC(=O)NC(=O)C(NC1CCCc2ccccc21)c1ccccc1 (stereo not drawn) | nt | i | nt | nt | nt
COCCN1C(=O)c2oc3cc(C)c(C)cc3c(=O)c2C1c1cccc(O)c1 (stereo not drawn) | nt | i | nt | nt | nt
Cn1c2ccccc2c(=O)c2ccc(C#CC3(O)CCCCC3)cc21 | 0.17 | i | nt | nt | nt
Cc1nc(Sc2ccccc2)c(C#N)cc1-c1ccccc1 | -9.35 | -9.35* | i | i | i
CN1CCN(C2Cc3ccccc3Sc3cc(C(F)(F)F)ccc32)CC1 (stereo not drawn) | -7.38 | -7.38* | -39.0%* | -38.0%* | -30.0%* | KCNQ2 inh confirm=i
CC1(c2ccc(OC(F)F)cc2)NC(=O)N(CC(=O)Nc2ccc(Cl)cc2F)C1=O (stereo not drawn) | nt | i | nt | nt | nt
COc1ccc(-c2csc3ncnc(N4CCN(c5cccc(OC)c5)CC4)c23)cc1 | nt | i | nt | nt | nt
CSc1nc(N2CCOCC2)nc2ccc(C)cc12 | 2.39 | i | nt | nt | nt
CCCN1C(=O)c2cc(C(=O)Nc3ccc(OC)cc3OC)ccc2C1Nc1ccc(OC)cc1OC (stereo not drawn) | 1.49 | i | nt | nt | nt
CC1(C)Cc2c(cnn2-c2cccc(F)c2)C(NC(=O)CSc2ccccn2)C1 (stereo not drawn) | nt | i | nt | nt | nt
O=C(Nc1cccc(N2C(=O)C3CCCCC3C2=O)c1)c1ccccc1 (stereo not drawn) | 2.07 | i | nt | nt | nt
O=C(c1ccc2ccccc2c1)N1CCN(c2ccc([N+](=O)[O-])c(N3CCOCC3)c2)CC1 | nt | i | nt | nt | nt
COc1cc(C(=O)Nc2ccccc2N2CCCCC2)cc(OC)c1OC | -7.39 | -7.39* | -39.0%* | -28.5%* | i | KCNQ2 inh confirm=+
O=C(OCc1ccccc1Cl)c1cccnc1Cl | nt | i | nt | nt | nt
COc1ccc(C(OCC(O)CNC(C)c2ccccc2)c2ccc(OC)cc2)cc1 (stereo not drawn) | nt | i | nt | nt | nt
O=C(Oc1c(-c2ccccc2)oc2ccccc2c1=O)c1ccccc1 | nt | i | nt | nt | nt
Cc1ccc(NC(=O)C(NC2CCCc3ccccc32)c2ccccc2)cc1Cl (stereo not drawn) | -8.93 | -8.93* | i | i | i
O=C(OCc1ccccc1Cl)c1ccccc1C(=O)c1ccccc1 | -8.27 | -8.27* | -35.5%* | -35.5%* | -34.5%* | KCNQ2 inh confirm=i
O=C(NC1CCCCCCC1)c1cc(-c2ccccn2)nc2ccccc12 | nt | i | nt | nt | nt
SMILES | KCNQ2 enhance | KCNQ2 block | KCNQ2 block conf | KCNQ1 spec | CHO parental ctr | others
CCCc1nc2sc3c(c2c(=O)n1N)CCC3 | nt | i | nt | nt | nt
Cn1c(-c2ccccc2)cnc1NCc1ccc(-c2ccccc2)cc1 | nt | i | nt | nt | nt
Cc1ccc(-n2cc(CNCCc3cscn3)c(-c3ccc(F)cc3)n2)cc1 | -6.78 | -6.78* | nt | nt | nt
Cc1cccc(-c2cc3nc(-c4ccccc4)cc(N4CCC5(CC4)OCCO5)n3n2)c1 | -8.13 | -8.13* | -30.0%* | i | i | KCNQ2 inh confirm=i
COc1cc(-c2cc(C(=O)Nc3c(Cl)cc(Cl)cc3Cl)c3ccccc3n2)cc(OC)c1OC | -7.22 | -7.22* | -25.0%* | i | i | KCNQ2 inh confirm=+
C/C(=N\OCC(=O)NC12CC3CC(CC(C3)C1)C2)c1cc2ccccc2o1 | -6.8 | -6.8* | -38.5%* | -37.0%* | -27.0%* | KCNQ2 inh confirm=i
COc1cccc2c1CCc1c-2nc2ccccc2c1C(=O)O | 0.66 | i | nt | nt | nt
COc1ccc2[nH]cc(CCNS(=O)(=O)c3ccccc3)c2c1 | 0.51 | i | nt | nt | nt
CC(/C=N/Nc1nc(N2CCCCC2)nc(N2CCCCC2)n1)=C\c1ccccc1 | -8.17 | -8.17* | -33.5%* | -34.5%* | -25.5%* | KCNQ2 inh confirm=i
Cc1ccccc1C(=O)Nc1sc(C)c(C)c1C(=O)c1ccccc1 | -9.56 | -9.56* | -33.0%* | -32.0%* | -27.0%* | KCNQ2 inh confirm=i
Cc1ccccc1OCC(=O)NCCC1=CCCCC1 | -7.34 | -7.34* | i | i | i
CCc1cc(C(=O)OC)c(NC(=O)CC2NCCNC2=O)s1 (stereo not drawn) | 0.96 | i | nt | nt | nt
N#CCCN(Cc1cccs1)C(=O)Nc1ccccc1 | 1.51 | i | nt | nt | nt
Clc1ccc(SCc2cn3ccsc3n2)cc1 | nt | i | nt | nt | nt
COc1cccc(Oc2ccc(C(F)(F)F)cc2NC(=O)C2=COCCO2)c1 | -7.48 | -7.48* | i | i | i
c1cc2c3c(cccc3c1)C(N1CCOCC1)=N2 | nt | i | nt | nt | nt
CC1Cc2ccccc2N1C(=O)CNc1ccccc1N1CCCCC1 (stereo not drawn) | -8.36 | -8.36* | i | i | i
Cc1cc(C)nc(NCCC(=O)O)n1 | nt | i | nt | nt | nt
CCCCn1c(N)c(N(CCOC)C(=O)c2ccc(S(=O)(=O)N3CCC(C)CC3)cc2)c(=O)[nH]c1=O | 1.38 | i | nt | nt | nt
COC(=O)C1=C(C)N(C)C(C)=C(C(=O)OC)C1c1ccccn1 | 1.2 | i | nt | nt | nt
CN1C(=O)c2ccc(Oc3ccccc3)cc2C1=O | 1.49 | i | nt | nt | nt
CCCN(CCC)C(=O)c1cc(-c2ccc3c(c2)OCO3)nc2ccccc12 | -8.48 | -8.48* | -26.5%* | i | i | KCNQ2 inh confirm=+
Cc1ccc2cc(/C=C(\C#N)C(N)=O)c(N3CCCCC3)nc2c1 | nt | i | nt | nt | nt
NC(=O)Cc1ccc(Nc2nnc(-c3ccc(O)cc3)c3ccccc23)cc1 | 0.61 | i | nt | nt | nt
O=C(CSc1nnc(-c2ccc(C(F)(F)F)cn2)s1)c1ccccc1 | nt | i | nt | nt | nt
SMILES | KCNQ2 enhance | KCNQ2 block | KCNQ2 block conf | KCNQ1 spec | CHO parental ctr | others
O=Nc1c(O)n(Cc2c(Cl)cccc2Cl)c2ccccc12 | 0.3 | i | nt | nt | nt
CCCc1cc(C(=O)N2CCCC(Nc3ccc(C)c(C)c3)C2)n(C)n1 (stereo not drawn) | nt | i | nt | nt | nt
COC(=O)C(NC(=O)c1cccnc1Cl)C(C)C (stereo not drawn) | 0.02 | i | nt | nt | nt
COc1ccc(CN(C)C(=O)c2sccc2-c2ccccc2)c(OC)c1 | nt | i | nt | nt | nt
COc1ccc(-c2c(NC(=O)CC(C)C)n(C)c3ccccc3c2=O)cc1OC | nt | i | nt | nt | nt
CCC(C)Sc1cccc(-c2nc3cc(C)ccn3c2NCc2ccccc2)c1 (stereo not drawn) | -6.73 | -6.73* | i | i | i
C#CCOCCOCCOCCNc1nc(N2CCN(C(=O)C([C@@H](C)CC)n3cc(C(N)COC(=O)C(F)(F)F)nn3)CC2)nc(N2CCN(C(=O)[C@H](CCC(=O)O)n3cc(C(N)CC(C)C)nn3)CC2)n1 (stereo partly drawn) | 0.73 | i | nt | nt | nt
Cc1c(CCOC(=O)CC23CC4CC(CC(C4)C2)C3)sc[n+]1CC(=O)c1ccc(Br)cc1 | -9.97 | -9.97* | -28.5%* | i | i | KCNQ2 inh confirm=+
COc1cccc(OC)c1OCCCOc1c(OC)cccc1OC | nt | i | nt | nt | nt
CCNC(=S)N1CCCC(C(N)=O)C1 (stereo not drawn) | 0.83 | i | nt | nt | nt
COc1ccc(CNC(=O)CN(Cc2ccc(C)cc2)S(=O)(=O)c2ccc(Cl)cc2)cc1 | -6.67 | -6.67* | i | i | i
